The source made the active and inactive calls.
Legend:
[1] = binders of probe aFSTL3 on microarray, primary screen, stem cell growth factor project, biochemical, small-molecule microarray, fluorescence 635/667 (AID 1064); details: higher = more signal;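 further: measures binding of the biotinylated anti-FSTL3 antibody to printed compounds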
[2] = binders from COS7 lysate, DM2A8 probe, primary screen, torsin A project, cell lysate, small-molecule microarray, fluorescence 635/667 (AID 1065); details: higher = more signal, COS7 lysate expressing mutant human TOR1A
[3] = binders of probe aFGF2 on microarray, primary screen, stem cell growth factor project, biochemical, small-molecule microarray, fluorescence 635/667 (AID 1067); details: higher = more signal;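 further: measures binding of biotinylated aFGF2 protein to printed compounds on slides; z-score merges feature fluorescence and signal-to-noise across triplicate slides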
[4] = binders of probe aFGF10 on microarray, primary screen, stem cell growth factor project, biochemical, small-molecule microarray, fluorescence 635/667 (AID 1071); details: higher = more signal;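 further: score merges 667 nm spot intensity and signal to noise from triplicate slides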
[5] = target: Neurogenic locus notch homolog protein 2 (Homo sapiens) (UniProt Q04721); assay: Notch2 binders on small-molecule microarrays, primary screen, biochemical, small-molecule microarray, 635 nm fluorescence, stem cell growth factors (AID 1073); details: Notch2 binding, higher = more signal
[6] = target: Pro-neuregulin-1, membrane-bound isoform (Homo sapiens) (UniProt Q02297); assay: NRG1 binders on small-molecule microarrays, primary screen, psychiatric disease protein project, biochemical, small-molecule microarray, fluorescence 635/667 (AID 1075); details: NRG1 binding, 635 nm fluorescence, higher = more signal;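 further: score combines 667 nm spot fluorescence with signal to noise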
[7] = test system: Neuregulin-1 EGF-like domain; assay: binders of neuregulin-1 EGF-like domain, primary screen, biochemical, small-molecule microarray, 635 nm fluorescence (AID 1081); details: small-molecule microarray binding, higher = more signal;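 further: binding of the protein to compounds printed on small-molecule microarray slides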
[8] = FRG1 promoter luciferase signal modulators, primary screen, FRG1 inhibition for FSHD, cell-based, C2C12 myotubes, firefly/Renilla luciferase, luminescence (AID 1084); details: higher = more signal, called active from +8 up or from −8 down
[9] = binders of probe aFST on microarray, primary screen, stem cell growth factor project, biochemical, small-molecule microarray, fluorescence 635/667 (AID 1086); details: higher = more signal;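 further: score merges 667 nm fluorescence with signal-to-noise of each printed compound spot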
[10] = binders of probe aHhip on microarray, primary screen, stem cell growth factor project, biochemical, small-molecule microarray, fluorescence 635/667 (AID 1087); details: higher = more signal;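 further: score merges spot fluorescence at 667nm with spot signal to noise ratio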
[11] = test system: PRMT1 (protein arginine N-methyltransferase 1); assay: PRMT1 binders on small-molecule microarrays, primary screen, biochemical, small-molecule microarray, 635 nm fluorescence (AID 1088); details: small-molecule microarray binding, higher = more signal;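 further: binding of Prmt1 protein to compounds spotted on small-molecule microarray slides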
[12] = yeast growth modulation, basal conditions, primary screen, YJM789 clinical isolate, OD600, 24 h (AID 1089);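 further: growth of clinical yeast isolate S. cerevisiae YJM 789 seeded 1000 cells per well; test concentration not given here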; details: S. cerevisiae YJM789 growth, higher = more signal, called active from +8 up or from −8 down
[13] = fission yeast growth modulation, primary screen, strain 972, OD600, 24 h, no modulator (AID 1090);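 further: basal condition with compound alone and no growth modifier present; test concentration not given here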; details: S. pombe 972 growth, higher = more signal, called active from +8 up or from −8 down
[14] = S. cerevisiae growth modulation with rapamycin, primary screen, strain BY4716, OD600, 96 h (AID 1091); details: higher = more signal, called active from +8 up or from −8 down; further: test concentration not given here
[15] = target: Torsin-1A-interacting protein 2 (Homo sapiens) (UniProt Q8NFQ8); assay: LULL1 binders on small-molecule microarray, primary screen, cell lysate, human LULL1 lysate, 635/667 nm fluorescence (AID 1092); details: hLULL1 lysate binding, 635 nm fluorescence, higher = more signal;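 further: probe is lysate of COS7 cells overexpressing human LULL1; score merges per-feature 667 nm fluorescence with signal-to-noise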
[16] = E. coli growth modulation, two-sided OD650, primary screen, E. coli filamentation project, strain DRC41, 24 h (AID 1093); details: OD650, 24 h, higher = more signal, called active from +8 up or from −8 down;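 further: MC1000 strain lacking acrAB efflux and sulA so SOS filamentation is blocked; test concentration not given here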
[17] = small-molecule microarray binders of probe aLefty2, primary screen, biochemical, biotinylated probe, 635/667 nm fluorescence (AID 1094); details: higher = more signal;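 further: score merges spot fluorescence near 667 nm with spot signal-to-noise ratio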
[18] = test system: Noggin (protein binding on small-molecule microarray); assay: Noggin binders on small-molecule microarray, primary screen, biochemical, 635/667 nm fluorescence (AID 1095); details: 635 nm fluorescence, higher = more signal;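 further: score merges 667 nm feature fluorescence with signal to noise over triplicate slides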
[19] = target: Neurogenic locus notch homolog protein 3 (Homo sapiens) (UniProt Q9UM47); assay: NOTCH3 binders on small-molecule microarray, primary screen, biochemical, 635/667 nm fluorescence (AID 1096); details: NOTCH3 binding, 635 nm fluorescence, higher = more signal
[20] = small-molecule microarray binders of probe aEGFR, primary screen, biochemical, biotinylated probe, 635/667 nm fluorescence (AID 1097); details: higher = more signal;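 further: probe is a biotinylated anti-EGFR antibody binding compounds printed on slides; score combines fluorescence near 667 nm and signal to noise of each spot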

Neurogenic locus notch homolog protein 3 (Homo sapiens), sequence (Q9UM47 whole entry, looked up): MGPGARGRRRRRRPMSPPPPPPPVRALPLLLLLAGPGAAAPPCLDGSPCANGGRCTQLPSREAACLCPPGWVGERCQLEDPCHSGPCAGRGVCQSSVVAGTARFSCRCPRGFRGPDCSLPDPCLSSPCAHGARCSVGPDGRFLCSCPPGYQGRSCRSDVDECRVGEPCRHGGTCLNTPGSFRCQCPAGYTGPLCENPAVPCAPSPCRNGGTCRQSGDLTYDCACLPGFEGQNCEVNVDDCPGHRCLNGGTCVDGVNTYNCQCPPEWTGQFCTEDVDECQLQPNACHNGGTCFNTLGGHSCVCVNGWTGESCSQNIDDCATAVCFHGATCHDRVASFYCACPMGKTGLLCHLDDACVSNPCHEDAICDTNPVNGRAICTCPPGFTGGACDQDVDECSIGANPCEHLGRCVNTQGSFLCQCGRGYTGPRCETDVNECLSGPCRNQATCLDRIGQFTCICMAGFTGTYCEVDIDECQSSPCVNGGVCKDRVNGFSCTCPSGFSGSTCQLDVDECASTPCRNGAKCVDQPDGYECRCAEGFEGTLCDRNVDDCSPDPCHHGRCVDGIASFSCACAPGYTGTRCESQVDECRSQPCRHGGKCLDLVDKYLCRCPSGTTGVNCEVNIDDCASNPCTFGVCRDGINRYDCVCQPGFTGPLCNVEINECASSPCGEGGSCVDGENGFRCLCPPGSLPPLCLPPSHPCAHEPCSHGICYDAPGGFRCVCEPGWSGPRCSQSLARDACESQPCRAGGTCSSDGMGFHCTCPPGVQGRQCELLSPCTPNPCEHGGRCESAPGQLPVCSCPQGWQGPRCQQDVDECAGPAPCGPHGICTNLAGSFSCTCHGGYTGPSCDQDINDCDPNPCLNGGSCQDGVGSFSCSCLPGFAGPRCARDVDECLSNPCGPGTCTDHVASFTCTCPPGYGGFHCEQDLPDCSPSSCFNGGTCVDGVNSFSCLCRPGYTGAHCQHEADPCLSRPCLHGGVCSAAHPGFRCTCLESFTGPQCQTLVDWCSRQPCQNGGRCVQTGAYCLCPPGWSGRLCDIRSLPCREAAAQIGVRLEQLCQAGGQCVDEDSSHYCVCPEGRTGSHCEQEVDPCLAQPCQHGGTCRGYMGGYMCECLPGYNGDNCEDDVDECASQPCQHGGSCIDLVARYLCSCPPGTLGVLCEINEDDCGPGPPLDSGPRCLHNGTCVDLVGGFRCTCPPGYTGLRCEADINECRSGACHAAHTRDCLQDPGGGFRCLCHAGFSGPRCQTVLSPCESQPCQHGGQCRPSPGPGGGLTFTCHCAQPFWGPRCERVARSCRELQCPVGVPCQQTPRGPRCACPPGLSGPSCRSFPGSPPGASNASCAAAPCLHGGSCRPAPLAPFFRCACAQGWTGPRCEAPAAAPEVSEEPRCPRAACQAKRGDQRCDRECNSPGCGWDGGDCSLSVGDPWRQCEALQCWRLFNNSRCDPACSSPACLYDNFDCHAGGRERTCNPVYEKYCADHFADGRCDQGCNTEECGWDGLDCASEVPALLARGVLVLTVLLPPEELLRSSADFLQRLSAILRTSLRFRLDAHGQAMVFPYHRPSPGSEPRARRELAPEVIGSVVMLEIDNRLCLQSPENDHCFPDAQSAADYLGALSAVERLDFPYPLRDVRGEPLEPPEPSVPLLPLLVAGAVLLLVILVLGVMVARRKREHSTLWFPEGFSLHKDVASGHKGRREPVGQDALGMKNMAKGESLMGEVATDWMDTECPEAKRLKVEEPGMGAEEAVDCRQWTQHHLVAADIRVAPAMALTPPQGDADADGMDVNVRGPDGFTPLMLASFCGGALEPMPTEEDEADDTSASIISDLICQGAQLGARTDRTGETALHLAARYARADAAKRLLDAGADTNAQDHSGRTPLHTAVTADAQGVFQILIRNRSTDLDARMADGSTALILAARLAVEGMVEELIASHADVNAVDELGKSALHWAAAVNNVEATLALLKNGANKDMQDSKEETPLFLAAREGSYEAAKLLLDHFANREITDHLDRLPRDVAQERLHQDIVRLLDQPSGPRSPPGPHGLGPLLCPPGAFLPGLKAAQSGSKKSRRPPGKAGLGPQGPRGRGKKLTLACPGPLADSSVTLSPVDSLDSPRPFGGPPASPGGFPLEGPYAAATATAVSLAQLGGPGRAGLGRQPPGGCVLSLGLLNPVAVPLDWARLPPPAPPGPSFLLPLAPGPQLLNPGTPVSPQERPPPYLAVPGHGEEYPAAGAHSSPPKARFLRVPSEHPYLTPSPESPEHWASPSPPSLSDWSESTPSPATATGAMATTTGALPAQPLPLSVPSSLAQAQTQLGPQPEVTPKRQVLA
Neurogenic locus notch homolog protein 2 (Homo sapiens), sequence (Q04721 whole entry, looked up, canonical isoform): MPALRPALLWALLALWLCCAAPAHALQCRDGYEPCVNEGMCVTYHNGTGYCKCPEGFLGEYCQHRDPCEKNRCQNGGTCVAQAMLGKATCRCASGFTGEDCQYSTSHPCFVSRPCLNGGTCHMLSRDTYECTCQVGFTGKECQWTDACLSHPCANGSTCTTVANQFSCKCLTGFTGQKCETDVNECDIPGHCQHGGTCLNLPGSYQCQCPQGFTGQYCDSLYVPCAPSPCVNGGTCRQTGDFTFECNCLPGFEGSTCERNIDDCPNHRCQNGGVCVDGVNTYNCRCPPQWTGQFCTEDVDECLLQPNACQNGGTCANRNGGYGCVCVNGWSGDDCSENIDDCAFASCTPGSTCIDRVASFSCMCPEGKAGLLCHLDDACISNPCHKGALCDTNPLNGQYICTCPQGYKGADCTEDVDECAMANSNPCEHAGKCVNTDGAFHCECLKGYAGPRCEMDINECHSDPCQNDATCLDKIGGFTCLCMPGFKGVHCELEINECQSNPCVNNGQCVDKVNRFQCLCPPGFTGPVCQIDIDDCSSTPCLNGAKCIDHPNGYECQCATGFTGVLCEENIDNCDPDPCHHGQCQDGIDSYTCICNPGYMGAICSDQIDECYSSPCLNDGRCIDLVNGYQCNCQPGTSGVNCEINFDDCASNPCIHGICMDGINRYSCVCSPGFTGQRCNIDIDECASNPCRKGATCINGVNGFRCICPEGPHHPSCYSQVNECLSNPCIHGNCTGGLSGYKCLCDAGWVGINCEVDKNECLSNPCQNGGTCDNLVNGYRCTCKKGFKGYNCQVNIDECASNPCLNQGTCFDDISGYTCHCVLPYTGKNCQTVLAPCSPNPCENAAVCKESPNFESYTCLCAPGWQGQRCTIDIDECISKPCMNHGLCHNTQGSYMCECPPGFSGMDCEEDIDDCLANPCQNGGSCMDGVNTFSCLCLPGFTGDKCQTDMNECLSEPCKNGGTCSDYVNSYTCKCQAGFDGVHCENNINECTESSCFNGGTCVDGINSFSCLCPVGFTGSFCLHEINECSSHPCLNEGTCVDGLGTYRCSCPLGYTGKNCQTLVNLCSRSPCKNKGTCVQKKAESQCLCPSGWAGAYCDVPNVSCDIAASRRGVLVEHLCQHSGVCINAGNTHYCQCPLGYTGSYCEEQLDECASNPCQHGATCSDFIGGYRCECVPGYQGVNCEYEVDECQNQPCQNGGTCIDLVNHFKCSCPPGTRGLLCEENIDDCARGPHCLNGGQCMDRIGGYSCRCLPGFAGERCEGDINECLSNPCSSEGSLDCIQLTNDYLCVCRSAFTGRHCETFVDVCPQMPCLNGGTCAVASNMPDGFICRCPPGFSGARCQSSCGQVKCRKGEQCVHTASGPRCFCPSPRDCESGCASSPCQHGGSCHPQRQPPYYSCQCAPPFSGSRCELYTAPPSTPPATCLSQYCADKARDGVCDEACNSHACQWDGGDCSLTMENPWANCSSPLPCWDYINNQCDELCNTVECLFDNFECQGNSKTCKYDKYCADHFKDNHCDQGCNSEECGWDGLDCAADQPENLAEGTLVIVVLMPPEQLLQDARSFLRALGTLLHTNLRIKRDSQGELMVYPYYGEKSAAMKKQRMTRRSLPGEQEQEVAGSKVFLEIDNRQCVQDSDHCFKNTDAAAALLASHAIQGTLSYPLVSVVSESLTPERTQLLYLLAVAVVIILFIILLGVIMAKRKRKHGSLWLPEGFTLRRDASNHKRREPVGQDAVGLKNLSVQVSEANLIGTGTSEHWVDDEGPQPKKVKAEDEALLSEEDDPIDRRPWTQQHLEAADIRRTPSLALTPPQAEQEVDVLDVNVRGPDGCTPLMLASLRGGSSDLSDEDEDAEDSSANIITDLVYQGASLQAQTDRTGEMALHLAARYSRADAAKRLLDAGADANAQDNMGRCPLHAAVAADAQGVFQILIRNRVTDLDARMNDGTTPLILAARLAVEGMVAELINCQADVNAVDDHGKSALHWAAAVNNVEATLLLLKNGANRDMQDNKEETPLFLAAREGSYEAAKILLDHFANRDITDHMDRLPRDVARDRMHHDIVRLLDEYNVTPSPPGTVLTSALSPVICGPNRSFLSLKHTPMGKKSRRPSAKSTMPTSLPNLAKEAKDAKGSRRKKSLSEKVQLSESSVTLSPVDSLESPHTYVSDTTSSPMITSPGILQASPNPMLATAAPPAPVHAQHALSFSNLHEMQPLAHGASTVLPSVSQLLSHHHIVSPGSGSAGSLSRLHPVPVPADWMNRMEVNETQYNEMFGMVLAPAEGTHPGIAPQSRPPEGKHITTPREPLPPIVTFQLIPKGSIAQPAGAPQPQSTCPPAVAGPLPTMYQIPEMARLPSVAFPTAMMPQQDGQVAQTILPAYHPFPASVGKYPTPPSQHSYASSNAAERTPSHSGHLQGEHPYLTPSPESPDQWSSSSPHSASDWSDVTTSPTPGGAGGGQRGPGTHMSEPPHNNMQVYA

SMILES | composite z-score [1] | composite z-score [2] | composite z-score [3] | composite z-score [4] | composite z-score [5] | composite z-score [6] | composite z-score [7] | z-score [8] | composite z-score [9] | composite z-score [10] | composite z-score [11] | z-score [12] | z-score [13] | z-score [14] | composite z-score [15] | z-score [16] | composite z-score [17] | composite z-score [18] | composite z-score [19] | composite z-score [20]
CC(C)[Si]1(C(C)C)OCc2cc(-c3ccc(-c4ccc(Cl)c(Cl)c4)o3)nc(CCc3ccccc3)c21 | 0.0051 | -0.217 | -0.0332 | -0.175 | -0.412 | 0.572 | 0.261 | 0.999 (inactive) | -0.0731 | -0.201 | -0.45 | -0.773 (inactive) | -3.07 (inactive) | 0.952 (inactive) | 0.797 | 1.15 (inactive) | -0.19 | 0.0365 | -0.428 | -0.218
NC(=O)[C@@H]1[C@H]2C(=O)O[C@H](c3ccccc3)[C@H](c3ccccc3)N2[C@H](c2ccc(OCCO)cc2)[C@@]12C(=O)Nc1ccc(C#CCCO)cc12 | 0.398 | 0.165 | 0.0122 | 0.786 | 0.472 | 1.23 | 1.22 | 1.62 (inactive) | -0.222 | -0.236 | 1.45 | 1.58 (inactive) | 0.883 (inactive) | 2.3 (inactive) | 1.85 | 0.459 (inactive) | 0.0847 | -0.159 | -0.0629 | -0.0622
CCc1cccc(NC(=O)O[C@H]2[C@H](OC(=O)Nc3ccccc3)[C@H](OC(=O)Nc3ccccc3)[C@@H](OC)O[C@@H]2CO)c1 | -0.0949 | 0.0776 | 0.0457 | 1.2 | 1.19 | 1.7 | 1.25 | 2.16 (inactive) | 0.766 | -0.201 | 1.5 | 1.22 (inactive) | 1.72 (inactive) | 8.61 (active) | 3.48 | -0.728 (inactive) | 0.0166 | 0.349 | 1.08 | -0.0968
COC(=O)[C@@]1(Cc2ccccc2)[C@H]2c3cc(C(=O)N(C)C)n(CCn4cc([N+](=O)[O-])nc4C)c3C[C@H]2CN1C(=O)c1ccccc1 | 0.0989 | 0.227 | -0.045 | 0.861 | 1.23 | 0.204 | 1.2 | -0.0393 (inactive) | 0.928 | -0.281 | 1.13 | -1.54 (inactive) | 0.69 (inactive) | 0.253 (inactive) | 3.63 | -0.592 (inactive) | 0.16 | 0.0356 | 1.03 | -0.0088
[N-]=[N+]=NCc1ccccc1[C@H]1OC(c2ccc(OCCCO)cc2)=N[C@@]1(CCS(=O)(=O)c1ccccc1)C(=O)NCc1ccccc1 | 0.174 | 0.447 | 0.138 | 0.914 | 1.53 | 1.33 | 1.24 | -1.68 (inactive) | 0.981 | 1.05 | 1.55 | 1.47 (inactive) | 0.431 (inactive) | 4.54 (inactive) | 3.11 | 1.28 (inactive) | 0.455 | 0.605 | 1.13 | 0.706
CCOC(=O)C[C@H]1[C@H](OC(=O)c2cc3ccccc3oc2=O)[C@@H](NC(=O)c2ccc3ccccc3c2)c2cc(OCCCO)ccc2N1C(=O)Cc1ccc(OC)cc1 | -0.59 | -0.0976 | -0.196 | 0.531 | 0.759 | 0.711 | 0.936 | -0.0206 (inactive) | 0.73 | 0.0505 | 0.631 | 0.173 (inactive) | 0.106 (inactive) | -1.33 (inactive) | 2.48 | -0.436 (inactive) | -0.0359 | 0.405 | 0.872 | 0.0009
O=C(CS)NCCCCCNC(=O)[C@@H]1C[C@@H]2C(=O)N[C@@H](Cc3ccccc3)C(=O)N2[C@@H]1c1cccc(OCCO)c1 | -0.0315 | 0.692 | -0.01 | 0.325 | 0.0566 | 1.43 | 1.39 | 0.057 (inactive) | 0.0454 | -0.277 | 1.56 | 0.368 (inactive) | -0.653 (inactive) | 0.658 (inactive) | 3.04 | 0.142 (inactive) | -0.515 | 0.203 | 0.823 | -0.0271
COC(=O)[C@@]1(Cc2ccc(F)cc2)[C@H]2c3cc(C(=O)N4CCCC4)n(CC4CC4)c3C[C@H]2CN1C(=O)c1ccccc1 | 0.349 | 0.149 | 0.0274 | 0.427 | 1.72 | 2.05 | 1.06 | 0.108 (inactive) | 1.61 | 0.0274 | 0.649 | -0.223 (inactive) | 0.64 (inactive) | 0.125 (inactive) | 3.32 | -0.475 (inactive) | 0.329 | 0.577 | 1.1 | 0.358
COCC1=C2[C@@H](CCc3ccccc3)OB(O)C[C@@H]2[C@@H]2C(=O)N(C)C(=O)[C@@H]2C1 | -0.136 | 0.0288 | -0.164 | 0.511 | 0.21 | -0.295 | 0.843 | -3.25 (inactive) | -0.0464 | -0.0618 | -0.0522 | -0.31 (inactive) | -1.56 (inactive) | -0.53 (inactive) | 0.332 | -0.817 (inactive) | -0.0141 | 0.0638 | 0.183 | -0.131
[N-]=[N+]=Nc1ccccc1C[C@]1(C(=O)O)N=C(c2ccc(OCCCO)cc2)O[C@H]1c1ccccc1N=[N+]=[N-] | 0.951 | 0.618 | 0.0857 | 0.619 | 1.23 | 1 | 1.04 | -1.57 (inactive) | 0.992 | 0.543 | 1.43 | -0.228 (inactive) | -0.896 (inactive) | -1.17 (inactive) | 3.05 | 0.814 (inactive) | 0.376 | -0.359 | 0.942 | 0.0729
CC1CC/C=C\[C@H]2OC34C=CCN(CCN5CCOCC5)C(=O)[C@H]3N(C(C)CO)C(=O)[C@@H]4C2C(=O)O1 (stereo not given in full) | -0.246 | -1.61 | -0.125 | -0.467 | -0.939 | -1.14 | 0.737 | -0.203 (inactive) | -0.311 | -0.0672 | 0.564 | 0.194 (inactive) | -0.365 (inactive) | 0.0614 (inactive) | 3.36 | -0.476 (inactive) | -0.161 | 0.223 | 0.21 | -0.156
